Assay outcomes from PubChem.
Hits are enriched below; roughly 1.5% of the tested compounds scored in any of these assays.
B2AR ag – agonists of human beta-2 adrenergic receptor inducing internalization | P07550 | actives 0.43% (n = 340,000) | response, % (test concentration not listed) | Am2.2-beta2AR cells, FAP receptor internalization, flow cytometry;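 active = response above a set limit, near 3 SD of response in nonfluorescent compounds, cut at about 42% in these data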
ABHD5 PLIN5 PPI – blocks binding of human ABHD5 to perilipin-5; inhibition, % at 4 µM; Split G. princeps luciferase complementation, luminescence, 4 h; AID 602281; Q00G26+Q8WTS1; actives 0.78% (n = 360,000);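 active = inhibition above the mean inhibition across every tested compound plus 3 SD, cut at about 22% in these data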;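 also: 0% = DMSO only wells and the 100% control is not disclosed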
Target sequence (Q00G26 whole entry, looked up): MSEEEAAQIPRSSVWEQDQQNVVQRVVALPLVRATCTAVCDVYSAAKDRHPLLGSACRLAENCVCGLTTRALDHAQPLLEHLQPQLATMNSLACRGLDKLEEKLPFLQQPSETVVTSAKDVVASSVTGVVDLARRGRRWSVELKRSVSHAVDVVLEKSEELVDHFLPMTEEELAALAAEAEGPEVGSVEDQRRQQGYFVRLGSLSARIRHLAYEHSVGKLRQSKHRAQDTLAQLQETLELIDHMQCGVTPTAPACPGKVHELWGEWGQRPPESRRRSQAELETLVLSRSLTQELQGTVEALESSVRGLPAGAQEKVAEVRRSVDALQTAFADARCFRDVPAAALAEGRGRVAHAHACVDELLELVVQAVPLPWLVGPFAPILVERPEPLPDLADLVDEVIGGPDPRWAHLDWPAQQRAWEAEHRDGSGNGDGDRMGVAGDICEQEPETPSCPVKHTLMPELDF
Target sequence (Q8WTS1 whole entry, looked up): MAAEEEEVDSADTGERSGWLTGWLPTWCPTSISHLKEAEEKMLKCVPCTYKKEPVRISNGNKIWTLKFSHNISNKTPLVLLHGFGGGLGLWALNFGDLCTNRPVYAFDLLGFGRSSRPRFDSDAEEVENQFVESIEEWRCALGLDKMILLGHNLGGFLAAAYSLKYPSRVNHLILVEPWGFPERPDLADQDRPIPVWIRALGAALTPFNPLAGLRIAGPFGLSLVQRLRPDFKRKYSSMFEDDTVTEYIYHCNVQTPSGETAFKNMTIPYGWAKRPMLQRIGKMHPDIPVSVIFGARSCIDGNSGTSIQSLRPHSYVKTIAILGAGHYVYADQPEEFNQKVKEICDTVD
TLR9-MyD88 block – inhibitors of human TLR9-MyD88 binding. Q9NR96+Q99836. inhibition, % at 4.98 µM. CHO BLA complementation TLR9-MyD88, CCF4 FRET ratio. AID 504734. actives 0.21% (n = 340,000);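 active = inhibition above the mean over all tested compounds plus 3 SD, cut at about 21% in these data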;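 also: 0% = DMSO only wells and 100% = clavulanate BLA inhibitor control wells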
NOD2-RIPK2 inh – inhibitors of human NOD2-RIPK2 interaction | O43353 | CHO BLA complementation NOD2-RIPK2, CCF4 ratio | inhibition, % at 4.98 µM | actives 0.38% (n = 360,000) | AID 624267; in the data active = inhibition above about 21%;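 also: 0% = vehicle only and 100% = reference blocker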
NTR1 ag – agonists of human neurotensin receptor NTR1; NTR1-U2OS beta-arrestin-GFP spot imaging, agonist mode; activation, % at 20 µM; P30989; actives 0.17% (n = 330,000);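 active = activation at or above 40% of the spot to cytoplasm intensity ratio, with at least 20 cells analyzed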;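 also: 0% = DMSO without peptide and 100% = 100 nM NTR1 peptide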
TLR4 MyD88 comp – blocks binding of human TLR4 to MyD88 | O00206+Q99836 | HeLa CL3-4 TLR4/MyD88 BLA complementation, FRET ratio | inhibition, % at 8.4 µM | actives 0.18% (n = 200,000) | AID 861; in the data active = inhibition above about 25%;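 also: 0% = vehicle and 100% = reference inhibitor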
B2AR ag CP1 – human beta-2 adrenergic receptor agonism, cherry pick; shares compounds with B2AR ag; Am2.2-beta2AR cells, FAP surface receptor, flow cytometry; hits give low values; percent response (surface receptor), % at 10 µM; actives 25% (n = 1,100); AID 540358;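 active = surface receptor percent response at or below 58%, roughly 3 SD from nonfluorescent compounds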
B2AR FAP counter – counter-screen for beta-2AR agonists: fluorescence in Am2.2 cells; shares compounds with B2AR ag; FAP fluorogen flow cytometry, fluorescence counterscreen; hits give low values; calls only at 10 µM; 1,100 tested, under 10 active; AID 588765;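 active = percent response below a set limit in fluorescence channel 1 and below 50% in channel 8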
Active calls of the source: *; i = inactive; . = not tested or not shown.

SMILES	B2AR ag	ABHD5 PLIN5 PPI	TLR9-MyD88 block	NOD2-RIPK2 inh	NTR1 ag	TLR4 MyD88 comp	B2AR ag CP1	B2AR FAP counter
Cc1ccc(CNC(=O)CCCCn2c(=O)[nH]c3ccsc3c2=O)cc1	12.3	9.6	3.0	-0.3	1.6	-10.8	120.5	i
NNc1nc(-c2ccccc2Cl)c2cc(Br)ccc2n1	4.0	9.1	2.2	2.7	1.5	.	.	.
O=C(OCC(=O)N1CCCC1)c1ccccc1C(=O)c1ccccc1	4.6	-6.0	10.2	-2.4	-0.1	.	118.5	i
CCCCNC(=O)C1(C)CCCCN1C(=O)c1ccno1 (centres undefined)	.	-1.1	.	11.3	.	.	.	.
CC1CC2(C)Oc3ccccc3CC2C(C)C1CNCCCN(C)C (centres undefined)	42.1*	16.7	-0.2	-2.1	2.3	-10.9	77.5	i
Cc1ccc(OCC(=O)Nc2ccc3c(c2)nc(CCN2CCN(C)CC2)n3C)cc1	1.0	-11.2	0.5	1.7	-0.1	.	94.5	i
CCOC(=O)C1CCCN(C(=O)Cn2cnc3c2c(=O)n(C)c(=O)n3C)C1 (centres undefined)	-2.7	-1.1	-7.4	-11.3	-2.5	6.3	.	.
COc1ccc(N2C(=O)CS/C2=N\C(=S)Nc2ccccc2)cc1	0.1	-5.4	-5.5	0.8	1.1	.	91.8	i
O=C(CCCCCn1c(=O)[nH]c2ccsc2c1=O)NCc1ccc(F)cc1	108.9*	0.7	-1.0	-5.7	0.7	6.6	1.5*	i
O=C(Nc1cnn(Cc2c(Cl)cccc2Cl)c1)C(c1ccccc1)c1ccccc1	43.4*	1.9	-6.8	3.5	0.5	9.3	93.3	i
CS(=O)(=O)N(CC(=O)NC1CCCCC1)Cc1ccc(F)cc1	-5.1	-4.5	-1.0	-15.8	-0.2	-11.2	.	.
O=C(c1ccc(OC2CCN(Cc3ccc(C(F)(F)F)cc3)CC2)cc1)N1CCCCC1	61.6*	-10.8	3.5	-7.8	3.8	.	8.5*	i
O=C(NC1CCCC1)C(C1CC1)n1c(-c2ccnc3ccccc23)nc2ccccc21 (centres undefined)	.	0.4	.	-1.9	.	.	.	.
O=C(CC[C@H]1O[C@@H](n2ccc(=O)[nH]c2=O)[C@H](O)[C@@H]1O)N[C@@H](Cc1ccccc1)C(=O)NCC1CCCCC1	.	-2.7	.	-15.6	.	.	.	.
CCOc1ccc2nc(N3C(=O)CNC3=S)sc2c1	3.2	2.0	7.3	0.2	0.1	.	103.5	i
Cc1ccc(NC(=O)C(c2ccc(Cl)cc2)N2CCOCC2)cc1 (centres undefined)	47.8*	-4.4	4.2	-10.5	0.0	-6.2	46.5*	i
Cc1ccc(-n2c3nc(=O)[nH]c(=O)c-3cc3cc([N+](=O)[O-])ccc32)cc1	51.4*	-4.0	-0.2	-0.4	6.1	10.5	107.8	i
O=C1CCC(c2ccccc2)c2ccccc21 (centres undefined)	2.7	-1.4	.	5.8	0.9	.	.	.
CN(C)CCCN(C(=O)COc1ccccc1)c1nc2ccc(Cl)cc2s1	29.1	14.9	-12.9	4.3	1.8	-2.4	.	.
Cc1cc(S(=O)(=O)N2CCOCC2)ccc1OCC(=O)Nc1ccc(Br)cc1F	0.8	0.2	-8.1	8.8	-1.9	.	108.2	i
CC(C)Cc1nc2oc3c(NCC(C)O)ncnc3c2c2c1CCCC2 (centres undefined)	-3.2	2.0	2.3	4.8	12.7	.	110.0	i
Cc1cc(F)ccc1-c1cc(C(=O)NCc2ccco2)[nH]n1	.	0.0	.	0.3	.	.	.	.
Cc1ccccc1CNC(=O)c1csc([C@@H]2C[C@H](O)[C@@H](CO)O2)n1	.	-1.3	.	1.5	.	.	.	.
O=C1OC(c2ccccc2)(c2ccc(O)cc2)c2ccccc21 (centres undefined)	43.4*	2.9	1.1	-4.4	.	.	76.5	i
Nc1ccc2oc(-c3ccc4nc[nH]c4c3)nc2c1	13.0	-0.3	-5.3	-6.3	-2.0	1.1	.	.
COc1ccc(C)cc1N1C(=N)/C(=C2/Nc3ccccc3S2)C(c2ccccc2)C1=O (centres undefined)	45.1*	4.1	4.5	-0.6	.	-7.1	84.7	i
